# An excerpt weighted towards active compounds, which were near 9% of everything screened.
# IMPase inh = cell-permeable inhibitors of inositol monophosphatase (IMPase) | inhibition (IP1 accumulation), % at 46.1 µM | CHO-M1 cells, IP1 accumulation, HTRF TR-FRET ratio | 120,000 tested, under 10 active | P97697; active = well fitted curve in the direction sought with a large enough effect in the signal ratio, not every such curve was filed as active; inconclusive = small, poorly fitted or top-dose-only effect, or a change in a side signal; inactive = no such curve, though single readings can be large or run the other way; the % refers to the signal ratio;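 note: cells stimulated with carbachol in lithium chloride buffer; plate controls were DMSO basal wells for no effect and reference inhibitor wells for full effect; higher means more IMPase inhibition seen as more IP1 and lower FRET ratio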
# Target sequence (P97697 whole entry, looked up): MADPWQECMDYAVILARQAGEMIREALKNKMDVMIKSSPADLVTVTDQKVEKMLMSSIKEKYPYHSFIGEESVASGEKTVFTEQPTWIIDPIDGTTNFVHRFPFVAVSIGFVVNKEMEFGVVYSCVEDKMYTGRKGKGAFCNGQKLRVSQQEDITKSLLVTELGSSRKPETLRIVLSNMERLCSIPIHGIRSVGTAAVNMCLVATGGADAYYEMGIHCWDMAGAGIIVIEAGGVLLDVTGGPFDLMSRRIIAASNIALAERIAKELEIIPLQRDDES
#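 Seeded CHO-M1 cells were dosed with compound at up to 46 uM, stimulated with carbachol for 30 min, then lysed in IP-One detection reagents. Higher IP1 lowers the TR-FRET signal.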
# HPGD block = blocks human HPGD enzyme activity. hit rate 4.3% among 150,000. purified HPGD, NADH fluorescence kinetic, PGE2 substrate. P15428. Potency, µM, inactives show top-dose activity change, negative = inhibition, actives largely listed as inhibitors; note: potency is the fitted concentration of half-maximal effect
# Target sequence (P15428 whole entry, looked up): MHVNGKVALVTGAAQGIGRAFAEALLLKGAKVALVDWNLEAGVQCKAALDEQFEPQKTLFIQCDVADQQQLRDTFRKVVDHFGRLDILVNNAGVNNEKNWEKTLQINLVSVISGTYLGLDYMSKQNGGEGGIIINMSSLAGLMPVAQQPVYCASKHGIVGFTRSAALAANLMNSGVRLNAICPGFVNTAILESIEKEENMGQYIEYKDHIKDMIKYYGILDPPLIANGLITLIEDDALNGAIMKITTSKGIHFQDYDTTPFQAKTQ
#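 20 nM HPGD preincubated 15 min at room temperature with compound in 50 mM Tris-HCl pH 8, 0.01% Tween 20. Started with 1 mM NAD+ and 30 uM prostaglandin E2; NADH fluorescence (360/450 nm) read 5 times over 30-s intervals, last minus first.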
# ALDH1A1 block = blocks purified human ALDH1A1 activity. hit rate 7.3% among 220,000. Purified ALDH1A1, NADH fluorescence, propionaldehyde substrate. P00352. Potency, µM (series often up to 75.3 µM), for the others: top-dose activity, negative = inhibition, hits mostly inhibitors;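 note: potency is the fitted concentration of half-maximal effect; plate controls were no enzyme wells and a reference inhibitor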
# * hit, by the source's call; ? = inconclusive; / = no result given; [ ] = remark or other dose. Unless noted, calls come from the whole dose curve; as a rule, active = well fitted inhibition curve with a large enough effect (not every such curve was filed as active); inconclusive = small, poorly fitted or top-dose-only effect, or another doubt; inactive = no such curve, though single readings can be large or run the other way. Unless noted, % is set by controls: 0 for no effect and ±100 for the full control effect.
SMILES,IMPase inh,HPGD block,ALDH1A1 block
CCOC(=O)c1sc2nc3c(SCC(=O)O)cc(C(=O)c4cc(F)ccc4O)cn3c(=O)c2c1C,/,-26%,-15%
CCCCn1nnnc1SCC(=O)Nc1ccc(F)cc1,-6,-5%,?
Cc1cccc(-c2nnc(SCC(=O)Nc3ncccn3)n2C)c1,/,/,-6%
COn1c(SC2CCCCC2)nc2ccccc2c1=O,-7,32µM*,32µM*
Cc1ccc(NC(=O)/C=C/c2ccc(C)o2)c(C)c1,2,/,/
Cc1ccc(C2(O)CN(c3ccccc3)C3=[N+]2CCS3)cc1 (stereo not given),-4,0%,1%
O=C(CC(c1ccco1)C1CCCCC1=O)c1ccccc1 (stereo not given),4,-11%,?
CCOc1ccc(C=Nc2cccc3ncccc23)cc1,/,/,18µM*
CCN(CC)CCCNC(=O)c1cc(Sc2nnc(C)s2)nc2ccccc12,/,28µM*,2%
CCCc1cc(NCC2CCCO2)n2c(nc3ccccc32)c1C#N (stereo not given),-2,?,?
C/C(=C\c1ccccc1)C(=O)NCc1ccco1,/,/,8%
CCOC(=O)c1ccoc1CSCc1ccc(C(=O)OC)o1,19,-18%,25µM*
CCc1nc(NCc2ccc3c(c2)OCO3)c2oc3ccccc3c2n1,1,-11%,13µM*
Oc1ccc(NCc2ccccc2OCc2ccccc2F)cc1,15,-23%,18µM*
Cc1ccc(NC(=O)C2CC(=O)N(c3ccc(OC(C)C)cc3)C2)cc1 (stereo not given),-5,/,/
O=C(COc1ccc(Cl)cc1Cl)Nc1ccc(Cl)cn1,8,8.9µM*,15%
CNc1nc(SCc2ccc(C)cc2)nc2c1CCCC2,17,?,6.3µM*
NCC(O)COc1cccc2ccccc12 (stereo not given),/,/,1%
Cc1noc(NS(=O)(=O)c2cccc3c(N(C)C)cccc23)c1C,-5,?,-14%
CN(CC(=O)Nc1cc([N+](=O)[O-])ccc1Cl)Cc1ccc(Br)cc1,15,-11%,10µM*
Cn1nc(C(=O)Nc2nnc(C3CC3)s2)c2ccccc2c1=O,/,/,13µM*
CCCCNC(=O)C(c1ccc(OCC(=O)OC)c(C(=O)OC)c1)N(CCc1ccccc1)C(=O)CCCCCN1C(=O)NC(c2ccc(-c3ccccc3)cc2)C(C(=O)OCc2ccccc2)=C1C (stereo not given),/,-8%,3%
COCCN(CCOC)C(=O)c1ccc(SCc2ccc(C)cc2)c([N+](=O)[O-])c1,/,/,-12%
CCCCC1=CC2=C(c3ccco3)C(=O)C(C)(OC(=O)c3ccc(OC)cc3)C(=O)C2=CN1Cc1ccccc1 (stereo not given),/,-8%,1%[13.5 µM]
CN(C(=O)c1ccc2c(c1)OCO2)C1(C(=O)NC2CCCC2)CCCCC1,?,-3%,3%
SMILES,IMPase inh,HPGD block,ALDH1A1 block
CN(C)c1cccc2c(C=C(C#N)C#N)ccc(N(C)C)c12,/,-13%,?
O=c1oc2ccccc2c(N2CCCCC2)c1CN1CCCCC1,7,-20%,14µM*
CC/C(=N/Nc1ccccc1)c1cnnc(-c2ccccc2)n1,-2,-19%,10µM*
CCC(=O)Nc1cccc(-n2nnnc2SCC(=O)N(C(C)C)C(C)C)c1,/,/,7%
CCCCN(CCCNC(=O)CN1C(=O)COc2ccccc21)c1ccccc1,11,-16%,13µM*
Cc1cc(N(CCO)CCO)nc(-n2nc(C)cc2C)n1,3,-11%,11µM*
N#Cc1cccc(NC(=O)N2CC3(CCN(C(=O)c4cnccn4)CC3)C2)c1,/,-22%,-6%
Cn1c(=O)cnc2cnc(Oc3ccccc3)nc21,/,-8%,?
CCOC(=O)c1ccc(-n2[nH]c(-c3ccccc3)cc2=O)cc1,5,-23%,15%
CCOC(=O)C1(C(C)C)Oc2ccccc2C(c2ccc(OC)cc2)=C1C(=O)OC (stereo not given),/,?,-1%
CC1(C)CC(=O)C2=C(C1)OC1=C(C(=O)CC(C)(C)C1)C2c1ccccc1,2,-3%,6%
Cc1nn(-c2ccccc2)c2c1C(c1cccs1)C(C#N)=C(N)O2 (stereo not given),11,?,11µM*
Cc1ccc(NCCC(=O)c2ccc(Cl)cc2)cc1C,-1,-10%,2.8µM*
O=C(COc1ccccc1-c1ccccc1)NCc1ccco1,/,/,7.1µM*
CCOc1cnn(-c2cc(Oc3ccc(C)cc3)ncn2)c(=O)c1Cl,-7,-8%,11µM*
COC(=O)CN1C(=O)C2(OCCCO2)c2ccccc21,3,-8%,-7%
CC(C)NC(=O)NC(=O)COC(=O)c1ncc(Cl)c(Cl)c1Cl,/,/,-1%
CCCOC(=O)CCCCCCCCC(O)CN1CCCCC1 (stereo not given),/,/,18µM*
O=C(CSc1ccc(-c2cccnc2)nn1)N1CCCCCC1,/,/,-11%
O=C1NC(=O)C2(COC(c3cccnc3)OC2)S1 (stereo not given),/,-12%,-12%
CCOc1ccc(NC(=O)N(CCN(C)C)C(C)c2ccncc2)cc1 (stereo not given),-3,-6%,-3%
CCn1cc(C(=O)N2CCN(c3ccc([N+](=O)[O-])cc3)CC2)c(=O)c2ccc(C)nc21,/,/,25µM*
CC(Sc1nnc2ccccn12)C(=O)Nc1ccc2c(c1)OCCO2 (stereo not given),/,/,0%
COc1ccc(/C=N/NC(=O)c2cccc(NC(=O)c3ccccc3Cl)c2)cc1OC,/,/,4µM*
O=C(NCc1ccc(C(F)(F)F)cc1)C12CN(Cc3ccccc3)CC1C(c1cccc([N+](=O)[O-])c1)=NO2 (stereo not given),0,-19%,?
SMILES,IMPase inh,HPGD block,ALDH1A1 block
CCn1c(SCC(=O)NCCc2ccccc2)nnc1-c1cccs1,-4,28µM*,-5%
COc1cccc(CC(=O)Nc2nc3c(s2)C(=O)CC(C)(C)C3)c1,/,/,1.3µM*
COC(=O)c1c(C)oc2ccc(N(C(=O)c3ccncc3)S(=O)(=O)c3ccc(C)cc3)cc12,14,-12%,3%
CC(C)(C)NC(=O)COC(=O)CCC(=O)c1cccs1,/,/,-1%
COc1ccc(C2C(C(=O)N3CCN(c4ccccc4F)CC3)c3ccccc3C(=O)N2C)cc1 (stereo not given),1,-7%,0.89µM*
COc1ccc(CNC(=O)c2coc(=O)c3ccccc23)cc1,/,/,4%
CCOC(=O)/C(=N\Nc1ccccc1Cl)N1CCN(c2ccccc2OC)CC1,/,/,15%
CC1(C)CC(=O)C(C2C3=C(CC(C)(C)CC3=O)Oc3ccccc32)=C(O)C1 (stereo not given),0,-8%,28µM*
CC1CCC2=NN(C(=O)c3ccco3)C(O)(C(F)(F)F)C2C1 (stereo not given),/,/,-14%
CCCCC#CC1C=CC(OC(C)=O)C(COC(C)=O)O1 (stereo not given),/,/,3.5µM*
CCN(Cc1ccccc1)Cc1c(O)ccc2c(=O)c(-c3ccccc3Cl)coc12,-1,/,/
CC(C)(C)c1ccc(NNC(=O)C2CCC2)cc1,/,/,5%
Cc1onc(-c2ccccc2)c1C(=O)N1CC(C)OC(C)C1 (stereo not given),-3,-8%,13%
CCn1c(=O)cc(OCC(=O)N2CCCCCC2)c2ccccc21,5,32µM*,?
O=C(N/C(=C\c1ccc(-c2ccccc2)o1)C(=O)N1CCOCC1)c1ccccc1,/,/,-10%
COc1ccc(NC(=O)CSc2ncnc3c2cnn3Cc2ccccc2)cc1OC,3,4%,?
Cc1ccc(C(=O)c2cc([N+](=O)[O-])ccc2N2CCCCC2)cc1C,/,-13%,-1%
COCCCN1CN(Cc2ccccc2)CNC1=S,0,-7%,8.9µM*
Cc1ccc(NC(=O)CSCC(N)=O)cc1C,-5,-1%,4%
Cc1ccc(-c2nnc(OCC3CCCO3)c3ccccc23)cc1 (stereo not given),/,/,-12%
CS(=O)(=O)c1ccc(S(=O)CC(=O)OCc2ccccc2)c([N+](=O)[O-])c1 (stereo not given),/,/,13µM*
COc1ccc(NC(=O)CN2C(=O)N(C)Cc3ccccc32)c(C)c1,/,/,13%
CCn1nc(C)c(Br)c1-c1nc(-c2cccc(C)c2)no1,/,/,-4%
Cc1oc2c(c1C(=O)c1ccccc1)C(=O)C(=O)c1ccccc1-2,26,?,-8%
CCN1C(=O)C(NC(C)=O)c2cc(Br)ccc21 (stereo not given),-3,1%,?
